Data reported in PubChem BioAssay AID463195 (Sanford-Burnham Center for Chemical Genomics, 2010).
Among all 330,000 compounds or so, about 4,600 (1.4%) were called active. The sample holds actives, similar compounds and a random draw of the others, so the mix is not that of the screen.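 The calls were made as follows: active = inhibition of 40% or more at the single tested concentration; inactive = the rest.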

Test: wild-type TIM10 yeast growth inhibition – luminescence, uHTS, counter-screen for tim10-1 yeast inhibitor project, primary screen (AID 463195);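 also: wild-type TIM10 isogenic control strain grown at permissive 25 °C; 0% = DMSO yeast wells and 100% = minimal medium wells without yeast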
Conditions: S. cerevisiae TIM10 strain growth, BacTiter-Glo luminescence, 24 h; at 10 µM; stronger effect = higher value
In the case of Cc1cc2ccccn2c1C(C[N+](=O)[O-])c1c(F)cccc1Cl (stereo not given), the inhibition was 52.7% (active).
With CC(C)CN1CCN(Cc2ccccc2C(F)(F)F)CC1CCO (stereo not given) the inhibition was -6.36% (inactive).
With Cc1c(C(=O)O)cccc1-n1c(C)cc(/C=C2\C(=O)NC(=O)N(c3ccc4c(c3)OCO4)C2=O)c1C the inhibition was -7.16% (inactive).
With Cc1cccc(NC(=O)N2CC3CC(C2)c2cccc(=O)n2C3)c1 (stereo not given) the inhibition was -9.99% (inactive).
In the case of C/C(CCc1c[nH]c2ccccc12)=N\O, the inhibition was 6.37% (inactive).
For COc1ccc(CCn2c(O)c(C=NC3CC3)c(=O)[nH]c2=O)cc1OC, the inhibition was 0.042% (inactive).
For O=C1NC(=O)N(c2ccccc2)C(=O)/C1=C/c1ccc([N+](=O)[O-])s1, the inhibition was 85.5% (active).
In the case of C/C(=N/O)c1ccc2ccc3ccccc3c2c1, the inhibition was 40.7% (active).
In the case of COC(=O)C1=C(c2ccccc2)C[C@@H]2CC[C@H]1N2C(=O)N1CCCCC1, the inhibition was 28.7% (inactive).
In the case of CCCCCn1c(=O)c(C(=O)Nc2c(C)n(C)n(-c3ccccc3)c2=O)c(O)c2ccccc21, the inhibition was 24.7% (inactive).
In the case of CCc1cccc2c(C#N)cn(CC(=O)N3CCOCC3)c12, the inhibition was 9.92% (inactive).
For CC(=O)Cc1ccc(OC(C)C)cc1, the inhibition was -13.5% (inactive).
For COc1ccc(N2C(=O)/C(=C/c3ccco3)C(=O)NC2=S)cc1, the inhibition was -0.32% (inactive).
With CC(C(=O)Nc1ccc(Cl)cc1Cl)N1CC=C(c2ccccc2)CC1 (stereo not given) the inhibition was 15.3% (inactive).
For COc1cccc(N2C(=O)NC(=O)/C(=C\c3ccc([N+](=O)[O-])s3)C2=O)c1, the inhibition was 78.4% (active).
For CCN1c2nc3c(C)cccn3c(=O)c2CC2(C(=O)N(C)C(=O)N(C)C2=O)C1C (stereo not given), the inhibition was 5.19% (inactive).
For C=CC12CN(C)[C@@H]3C4CO[C@H](C[C@H]41)[C@]1(C(=O)Nc4ccccc41)[C@@H]32 (stereo not given in full), the inhibition was -2.08% (inactive).
In the case of Cc1ccc(-c2nc3ccccc3c(=O)n2-c2ccc(Br)cn2)cc1, the inhibition was 43.5% (active).
For O=[N+]([O-])c1cnc2ccc3ccccc3c2c1, the inhibition was -22.9% (inactive).
With CCN(CC)CCOC(=O)c1cc2cc(COC)ccc2o1 the inhibition was -10.2% (inactive).
With CC[C@H]1CC2CN3CCc4c([nH]c5ccccc45)C(C(=O)OC)(C2)C13 (stereo not given in full) the inhibition was -1.49% (inactive).
With O=c1c2ccccc2nc(-c2ccco2)n1-c1ccc(Br)cn1 the inhibition was 5.95% (inactive).
In the case of Cn1c(C(=O)N2CCC(C(=O)N3CCC4(CC3)OCCO4)CC2)cc2sccc21, the inhibition was 1.3% (inactive).
With O=c1c2ccccc2nc(-c2ccc(Cl)cc2Cl)n1-c1ccncc1 the inhibition was 18.8% (inactive).
With O=c1c2ccccc2nc(-c2ccccc2)n1-c1ccccn1 the inhibition was 9.32% (inactive).
